Reference: the supplement of paper PMC4840960
Structures can show the parent of a compound that is named as a salt. ± gives the standard deviation of the averaged measurements.

Experiments:
[1] = system: E18 rat cortical neuron-glia co-culture; test: fiber score / MBP score (myelination specific beyond OL differentiation) (ratio); higher = more myelination-specific MBP alignment; conditions: treatment time: 8 days (DIV5-DIV13)
Summary of the method: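 Papain-dissociated primary E18 rat cortical co-cultures, plated at 20,000 cells/well on poly-d-lysine/laminin 96-well plates, were exposed to library compounds at 1 or 5 µM in myelination medium between DIV5 and DIV13. Following fixation in 4 % paraformaldehyde, cultures were stained for MBP, Olig2 and DAPI, and four 10X fields per well were analysed in duplicate wells. Values are the ratio of fiber score (continuous MBP fiber length per Olig2+ nucleus) to MBP score (thresholded MBP area × intensity per Olig2+ nucleus).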

[2] = system: E18 rat cortical neuron-glia co-culture; test: myelination (MBP fiber length per Olig2+ nucleus), % of 1 µM DAPT response (DMSO = 0) (% of DAPT); higher = more myelination, active = 50 or more; conditions: treatment time: 8 days (DIV5-DIV13)
Summary of the method: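 Myelination, expressed as continuous straight MBP fiber length per Olig2+ nucleus, was normalised to 0.1 % DMSO as 0 and a 1 µM positive control as 100. The cultures were primary E18 rat cortical co-cultures dissociated with papain and plated at 20,000 cells/well on poly-d-lysine/laminin-coated 96-well plates. They received library compounds at 1 or 5 µM in myelination medium between DIV5 and DIV13. Analysis covered four 10X fields per well in duplicate wells after 4 % paraformaldehyde fixation and immunostaining for MBP and Olig2 with DAPI.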

Row | Compound | fiber score / MBP score ([1]; 1 µM) | fiber score / MBP score ([1]; 5 µM) | myelination ([2]; 1 µM) | myelination ([2]; 5 µM)
1 | O=P1(N(CCCl)CCCl)NCCCO1 (stereo unspecified) [Cyclophosphamide] | 0.725 | 0.547 | -41 (inactive) | -54.7 (inactive)
2 | C[C@]12CC[C@H]3[C@@H](CCC4=CC(=O)CC[C@@]43C)[C@@H]1CC[C@@H]2O [Testosterone] | 0.988 ± 0.093 | 0.928 ± 0.1 | -4.77 (inactive) | -15.4 (inactive)
3 | Cc1ncc2n1-c1ccc(Cl)cc1C(c1ccccc1F)=NC2 [Midazolam] | 0.908 | 1.88 | -0.202 (inactive) | 31.1 (inactive)
4 | CN1[C@@H]2CC[C@H]1C[C@@H](OC(=O)[C@H](CO)c1ccccc1)C2 [Hyoscyamine] | 0.631 | 0.692 | -15.1 (inactive) | -12.5 (inactive)
5 | CN1C(=O)COc2c(C(=O)NC3CN4CCC3CC4)cc(Cl)cc21 (stereo unspecified) [Azasetron] | 0.754 | 0.901 | -6.5 (inactive) | 2.28 (inactive)
6 | C[C@]12CC[C@H](O)CC1=CC[C@@H]1[C@@H]2CC[C@@]2(C)[C@H]1CC[C@]2(C)O [Methandriol] | 0.712 | 0.961 | -15.9 (inactive) | -4.34 (inactive)
7 | CCCCC/C=C\C/C=C\C/C=C\C/C=C\CCCC(=O)Nc1ccc(O)cc1 | 0.943 | 0.96 | -0.524 (inactive) | -30.5 (inactive)
8 | COc1ccc2[nH]cc(CCN)c2c1 [5-Methoxytryptamine] | 0.779 | 0.737 | -6.66 (inactive) | -8.85 (inactive)
9 | CC(C)c1cccc(C(C)C)c1O [Propofol] | 0.782 | 0.895 | -3.16 (inactive) | -2.27 (inactive)
10 | CN(C)C(=O)Oc1ccc[n+](C)c1 [Pyridostigmine Bromide] | 0.691 | 0.895 | -14.3 (inactive) | -8.88 (inactive)
11 | c1ccc2c(c1)Nc1ccccc1S2 [Phenothiazine] | 0.706 | 0.89 | -16.1 (inactive) | -5.33 (inactive)
12 | c1ccc2c3c([nH]c2c1)CNCC3 [Tryptoline] | 0.757 | 0.905 | -12 (inactive) | -4.44 (inactive)
13 | Cc1ccc(-c2nc3ccc(C)cn3c2CC(=O)N(C)C)cc1 [Zolpidem] | 0.967 | 0.776 | -6.37 (inactive) | -13.3 (inactive)
14 | CN1CC[C@]2(c3cccc(O)c3)Cc3nc4ccccc4cc3C[C@H]2C1 | 0.572 | 0.822 | -18.1 (inactive) | 2.91 (inactive)
15 | COc1ccc2c(c1)[C@]13CCCC[C@@H]1[C@H](C2)N(C)CC3 [Dextromethorphan] | 1.19 | 0.893 | 5.05 (inactive) | 1.54 (inactive)
16 | C[C@H]1CCC[C@H](O)CCCCCc2cc(O)cc(O)c2C(=O)O1 [Zeranol] | 0.788 | 0.876 | -13.7 (inactive) | -5.48 (inactive)
17 | CC(C)N(CCC(C(N)=O)(c1ccccc1)c1ccccn1)C(C)C (stereo unspecified) [Disopyramide] | 0.453 | 0.371 | -13.9 (inactive) | -13.6 (inactive)
18 | CCC(C(N)=O)N1CCCC1=O (stereo unspecified) [Etiracetam] | 0.904 | 0.739 | -28.6 (inactive) | -27.5 (inactive)
19 | COc1cc([C@@H]2c3cc4c(cc3[C@H](O)[C@H]3COC(=O)[C@H]23)OCO4)cc(OC)c1OC [Podophyllotoxin] | 0.393 | 0.31 | -13.9 (inactive) | -15.8 (inactive)
20 | CCC1(c2ccc(N)cc2)CCC(=O)NC1=O (stereo unspecified) [Aminoglutethimide] | 0.845 | 0.779 | -5.42 (inactive) | -5.16 (inactive)
21 | CCC(COC(=O)c1cc(OC)c(OC)c(OC)c1)(c1ccccc1)N(C)C (stereo unspecified) [Trimebutine] | 0.423 | 0.297 | -54.2 (inactive) | -64 (inactive)
22 | O=C(O)C(Cl)Cl [Dichloroacetic Acid] | 0.765 | 0.882 | -10.2 (inactive) | -7.43 (inactive)
23 | NCCc1ccccn1 [2-(2-aminoethyl)pyridine] | 0.847 | 0.699 | -7.37 (inactive) | -9.08 (inactive)
24 | O=C1CN=C(c2ccccc2)c2cc([N+](=O)[O-])ccc2N1 [Nitrazepam] | 0.887 | 0.996 | -6.44 (inactive) | 0.525 (inactive)
25 | CC[C@]1(O)CC[C@H]2[C@@H]3CCC4=CCCC[C@@H]4[C@H]3CC[C@@]21C [Ethylestrenol] | 0.661 | 1.72 | -13.8 (inactive) | 204 (active)
26 | c1cncc([C@@H]2CCCN2)c1 [Nornicotine] | 0.765 | 0.836 | -20.2 (inactive) | -19 (inactive)
27 | CS(=O)(=O)Nc1ccc(Cc2noc(-c3ccc4[nH]cc(CCN)c4c3)n2)cc1 | 0.563 | 0.612 | -19.6 (inactive) | -17.8 (inactive)

Row | Compound | fiber score / MBP score ([1]; 1 µM) | fiber score / MBP score ([1]; 5 µM) | myelination ([2]; 1 µM) | myelination ([2]; 5 µM)
28 | COc1cc(N)c(Cl)cc1C(=O)NC1CN2CCC1CC2 (stereo unspecified) [Zacopride] | 0.703 | 0.884 | -11.9 (inactive) | -0.361 (inactive)
29 | CCCC(C)(COC(N)=O)COC(=O)NC(C)C (stereo unspecified) [Carisoprodol] | 0.713 | 0.796 | -13 (inactive) | -11.9 (inactive)
30 | O[C@@H]1CCCC[C@H]1N1CCC(c2ccccc2)CC1 (racemic) [Vesamicol] | 0.528 | 0.361 | -34.6 (inactive) | -46 (inactive)
31 | CNCC(O)c1ccc(O)cc1 (stereo unspecified) [Synephrine] | 0.822 | 0.702 | -6.47 (inactive) | -10.5 (inactive)
32 | COc1cccc(C2(O)CCCCC2CN(C)C)c1 (stereo unspecified) [Tramadol] | 0.793 | 0.749 | -12.4 (inactive) | -7.33 (inactive)
33 | COc1ccc2[nH]cc(C3=CCNCC3)c2c1 | 0.706 | 0.448 | -14.7 (inactive) | -24.2 (inactive)
34 | CN1CC[C@@H](c2ccc(F)cc2)[C@H](COc2ccc3c(c2)OCO3)C1 [N-Methylparoxetine] | 0.423 | 0.379 | -58.7 (inactive) | -60.5 (inactive)
35 | c1ccc(Cn2ccnc2)cc1 [1-Benzylimidazole] | 0.664 | 0.942 | -11.8 (inactive) | -0.886 (inactive)
36 | C=CCN1CC[C@]23c4c5ccc(O)c4O[C@H]2C(=O)CC[C@@]3(O)[C@H]1C5 [Naloxone] | 0.965 | 1.09 | -7.1 (inactive) | 3.29 (inactive)
37 | C=C1C[C@@H]2[C@H](CC[C@]3(C)C(=O)CC[C@@H]23)[C@@]2(C)C=CC(=O)C=C12 [Exemestane] | 0.805 | 0.86 | -11.3 (inactive) | -11.8 (inactive)
38 | CC(C)(O)[C@@H]1[C@H]2OC(=O)[C@@H]1[C@]1(O)C[C@H]3O[C@]34C(=O)O[C@H]2[C@]14C [Picrotin] | 0.632 | 0.797 | -12.7 (inactive) | -5.47 (inactive)
39 | CN1CC[C@]23CCCC[C@H]2[C@H]1Cc1ccc(O)cc13 [Levorphanol] | 0.869 | 0.735 | -27.6 (inactive) | -51.1 (inactive)
40 | Oc1ccc2c3c1O[C@H]1[C@@H](O)CC[C@@]4(O)[C@@H](C2)N(CC2CCC2)CC[C@]314 [Nalbufina] | 0.796 | 0.955 | -19 (inactive) | -7.9 (inactive)
41 | CNC(=O)Oc1ccc2c(c1)[C@]1(C)CCN(C)[C@@H]1N2C [Physostigmine] | 0.593 | 0.703 | -13.2 (inactive) | -9.34 (inactive)
42 | CC(C)CC(N(C)C)C1(c2ccc(Cl)cc2)CCC1 (stereo unspecified) [Sibutramine] | 0.819 ± 0.34 | 1.02 ± 0.064 | -9.43 (inactive) | -0.392 (inactive)
43 | Cc1nnc2n1-c1ccc(Cl)cc1C(c1ccccc1)=NC2 [Alprazolam] | 0.628 | 0.823 | -26.1 (inactive) | -17.4 (inactive)
44 | NC1=NC(=O)C(c2ccccc2)O1 (stereo unspecified) [Pemoline] | 0.628 | 0.845 | -21.3 (inactive) | -11.3 (inactive)
45 | O=C(O)CCCc1ccc(N(CCCl)CCCl)cc1 [Chlorambucil] | 0.893 | 0.615 | -6.49 (inactive) | -17 (inactive)
46 | CNC1=Nc2ccc(Cl)cc2C(c2ccccc2)=[N+]([O-])C1 [Chlordiazepoxide] | 0.994 | 0.605 | 0.872 (inactive) | -16.1 (inactive)
47 | CN1[C@@H]2C[C@@H](OC(=O)[C@H](CO)c3ccccc3)C[C@H]1[C@@H]1O[C@@H]12 [Scopolamine hydrobromide] | 0.649 | 0.821 | -49.5 (inactive) | -31.2 (inactive)
48 | CN1C(=O)CN=C(c2ccccc2)c2cc([N+](=O)[O-])ccc21 [Nimetazepam] | 0.743 | 0.878 | -11 (inactive) | -8.49 (inactive)
49 | C[N+]1(CCC(C(N)=O)(c2ccccc2)c2ccccc2)CCCCC1 [Fenpiverinium] | 1.01 | 1.19 | 4.83 (inactive) | 191
50 | CC(=O)O[C@H]1C[C@@H]2CC[C@@H]3[C@H](CC[C@@]4(C)[C@H]3C[C@H]([N+]3(C)CCCCC3)[C@@H]4OC(C)=O)[C@@]2(C)C[C@@H]1[N+]1(C)CCCCC1 [Pancuronium] | 0.692 | 1.04 | -11 (inactive) | 2.32 (inactive)
51 | C[C@]12CCC(=O)C[C@@H]1CC[C@@H]1[C@@H]2CC[C@@]2(C)[C@H]1CC[C@]2(C)O [Mestanolone] | 0.746 | 0.854 | -21.8 (inactive) | -14.6 (inactive)
52 | CCOC(=O)c1cncn1[C@H](C)c1ccccc1 [Etomidate] | 0.772 ± 0.06 | 0.987 ± 0.1 | -14.6 (inactive) | 6.64 (inactive)
53 | CN1CCN(C(=O)O[C@H]2c3nccnc3C(=O)N2c2ccc(Cl)cn2)CC1 [Eszopiclone] | 0.461 | 0.876 | -5.43 (inactive) | 15.5 (inactive)
54 | COc1cc2c(cc1OC)[C@@]13CCN4CC5=CCO[C@H]6CC(=O)N2[C@H]1[C@H]6[C@H]5C[C@H]43 [Brucine] | 0.957 | 0.692 | -6.05 (inactive) | -15.7 (inactive)
